The values below come from PubChem BioAssay (EPA / NIEHS).

Where “and” joins values, the source holds several entries; their conditions need not be identical. Equal entries are not always repeated. Inconclusive results are not listed. The source holds several records for some structures; these can differ, active in one and inactive in another. Calls of active or inactive are those of the source. How the source made its calls, unless noted: active means hit-call score of the fitted dose curve at least 0.9, where 1 is the maximum; inactive means score below 0.9.

The target in test [1] is Peroxisome proliferator-activated receptor gamma (Homo sapiens) (UniProt P37231). Put plainly: OT_PPARg_PPARgSRC1_0480: Odyssey Thera (OT) 8-hour Protein-Complementation Assay for Peroxisome Proliferator-activated Receptor Gamma / SRC-1 Co-activator (AID 2283387; active means hit-call score of the fitted dose curve at least 0.9, where 1 is the maximum;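 further: nuclear to cytoplasmic split Venus YFP fluorescence ratio reporting PPARg SRC-1 interaction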). A digest of the protocol:
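Read-out: 488 nm N/C fluorescence ratio from complemented Venus YFP fragments, ≥350 cells per image, gain-of-signal fitted against DMSO baseline. Fusions of PPARg/SRC-1 with IFP1/IFP2 expressed transiently in HEK293T; compounds applied 8 h.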

The target is the same in test [2]. Put plainly: OT_PPARg_PPARgSRC1_1440: Odyssey Thera (OT) 24-hour Protein-Complementation Assay for Peroxisome Proliferator-activated Receptor Gamma/ SRC-1 Co-activator (AID 2283388; active means hit-call score of the fitted dose curve at least 0.9, where 1 is the maximum;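 further: nuclear to cytoplasmic ratio of reconstituted Venus YFP fluorescence in fixed imaged cells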). A digest of the protocol: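 Cells carrying the PPARg/SRC-1 fragment-complementation reporter receive compound for 24 hours, are fixed and counterstained with Draq5, then imaged. Increased nuclear relative to cytoplasmic YFP fluorescence above DMSO baseline indicates binding activity.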

Test [3] in a line: CEETOX_H295R_OHPREG: CeeTox H295R High-throughput Steroidogenesis Assay for OH-Pregnenolone (OHPREG) (AID 2283434). Conditions: actives raise or lower the signal. A digest of the protocol:
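H295R cells pre-stimulated 48 h with 10 uM forskolin, then exposed 48 h to chemical in 0.1% DMSO. 17alpha-hydroxypregnenolone in medium quantified by MTBE extraction and HPLC-MS/MS; bidirectional fit versus DMSO, viability checked by MTT.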

The nature of test [4]: CEETOX_H295R_PROG: CeeTox H295R High-throughput Steroidogenesis Assay for Progesterone (PROG) (AID 2283442).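 On AC50: human H295R adrenal cells primed with 10 µM forskolin before dosing.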 The following applies: actives raise or lower the signal. A digest of the protocol: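 Measured analyte is progesterone secreted by H295R cells at 48 h of chemical treatment, following 10 uM forskolin priming. Quantitation used HPLC-MS/MS against a 7-point standard curve; cytotoxicity was checked by MTT absorbance.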

Read-out in test [5]: Tumor necrosis factor receptor superfamily member 6 (Homo sapiens) (UniProt P25445)
Put plainly: LTEA_HepaRG_FAS: Life Technologies and Expression Analysis (LTEA) Assay for Fas cell surface death receptor (FAS) using HepaRG (AID 2283447). Conditions: mRNA level, 48 h; actives raise or lower the signal. A digest of the protocol:
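Differentiated HepaRG cells in serum-free induction medium were exposed 48 h to 8 half-log concentrations up to 100 uM in 0.5% DMSO, in duplicate. FAS mRNA was measured by qRT-PCR normalised to ACTB, GAPDH and POLR2A; bidirectional fit versus DMSO.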

Read-out in test [6]: Fatty acid synthase (Homo sapiens) (UniProt P49327)
Put plainly: LTEA_HepaRG_FASN: Life Technologies and Expression Analysis (LTEA) Assay for Fatty Acid Synthase (FASN) using HepaRG (AID 2283448).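 On AC50: differentiated human HepaRG liver cells in serum-free induction medium.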 Conditions: mRNA level, 48 h; actives raise or lower the signal. Summed up: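 Transcript-level assay: HepaRG liver cells are treated for 48 h across an eight-point range topping at 100 uM, and FASN mRNA, normalized to three housekeeping genes, is compared with DMSO controls in both directions.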

Read-out in test [7]: Cyclin D1 (CCND1), CCND1 (gene 595)
Put plainly: LTEA_HepaRG_CCND1: Life Technologies and Expression Analysis (LTEA) Assay for Cyclin D1 (CCND1) using HepaRG (AID 2283451).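 On AC50: differentiated human HepaRG liver cells in serum-free induction medium; TaqMan qRT-PCR transcript level normalised to ACTB GAPDH and POLR2A housekeeping genes.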 The following applies: mRNA level, 48 h; actives raise or lower the signal. Summed up: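 Expression change is measured by qRT-PCR in HepaRG cells after 48 h treatment across eight concentrations topping at 100 uM, with duplicate wells and DMSO (0.5%) serving as baseline for bidirectional fitting.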

Read-out in test [8]: catalase (CAT), CAT (gene 847)
Put plainly: LTEA_HepaRG_CAT: Life Technologies and Expression Analysis (LTEA) Assay for catalase (CAT) using HepaRG (AID 2283452). Conditions: mRNA level, 48 h; actives raise or lower the signal. Summed up:
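HepaRG cells in serum-free induction medium, 0.5% DMSO vehicle, exposed 48 h in duplicate over 8 half-log concentrations from 100 uM. CAT mRNA measured by qRT-PCR, normalized to ACTB, GAPDH, POLR2A; bidirectional fit versus DMSO.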

Read-out in test [9]: flavin-containing dimethylaniline monooxygenases 3 (FMO3), FMO3 (gene 2328)
Put plainly: LTEA_HepaRG_FMO3: Life Technologies and Expression Analysis (LTEA) Assay for flavin-containing dimethylaniline monooxygenases 3 (FMO3) using HepaRG (AID 2283453).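 On AC50: differentiated human HepaRG liver cells in serum-free induction medium; FMO3 transcript by TaqMan qRT-PCR normalized to ACTB GAPDH and POLR2A.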 Conditions: mRNA level, 48 h; actives raise or lower the signal. A digest of the protocol:
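HepaRG, 48 h exposure, 8-pt half-log series from 100 uM, 0.5% DMSO vehicle, duplicates; FMO3 transcript by Fluidigm TaqMan qRT-PCR, housekeeping-normalized; gain/loss fit vs DMSO.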

Read-out in test [10]: Cytochrome P450 (CYP1A1), CYP1A1 (gene 1543)
Put plainly: LTEA_HepaRG_CYP1A1: Life Technologies and Expression Analysis (LTEA) Assay for Cytochrome P450 (CYP1A1) using HepaRG (AID 2283454). The following applies: mRNA level, 48 h; actives raise or lower the signal. Summed up:
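Using HepaRG cultures with 0.5% DMSO as vehicle, eight-concentration exposures (max 100 uM) lasted 48 h. Transcript levels were measured by TaqMan qRT-PCR and normalized to ACTB, GAPDH and POLR2A.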

Read-out in test [11]: CFLAR gene, CFLAR (gene 8837)
Put plainly: LTEA_HepaRG_CFLAR: Life Technologies and Expression Analysis (LTEA) Assay for CFLAR gene using HepaRG (AID 2283455). Conditions: mRNA level, 48 h; actives raise or lower the signal. A digest of the protocol:
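Differentiated HepaRG cells in serum-free induction medium were exposed 48 h in duplicate to eight half-log concentrations up to 100 uM in 0.5% DMSO; mRNA measured by TaqMan qRT-PCR, normalized to ACTB, GAPDH, POLR2A; bidirectional fitting versus DMSO.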

Read-out in test [12]: Forkhead box O1 (FOXO1), FOXO1 (gene 2308)
Put plainly: LTEA_HepaRG_FOXO1: Life Technologies and Expression Analysis (LTEA) Assay for Forkhead box O1 (FOXO1) using HepaRG (AID 2283456). Conditions: mRNA level, 48 h; actives raise or lower the signal. A digest of the protocol: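 Differentiated HepaRG cells, in serum-free induction medium with 0.5% DMSO, exposed 48 h in duplicate to 8-point half-log series from 100 uM. FOXO1 mRNA measured by TaqMan qRT-PCR, normalized to ACTB, GAPDH, POLR2A; bidirectional fit versus DMSO.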

Test [13] in a line: CEETOX_H295R_11DCORT: CeeTox H295R High-throughput Steroidogenesis Assay for 11-Deoxycortisol (11DCORT) (AID 2283432). The following applies: actives raise or lower the signal. A digest of the protocol: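 H295R cells; 10 uM forskolin prestim 48 h; compound in 0.1% DMSO 48 h; media extracted with MTBE; 11-deoxycortisol by LC-MS/MS, 7-point standard curve; gain/loss vs DMSO baseline; viability by MTT in same wells.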

Test [14] can be described thus: CEETOX_H295R_CORTIC: CeeTox H295R High-throughput Steroidogenesis Assay for Corticosterone (CORTIC) (AID 2283437).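 Further: corticosterone secreted into medium quantified by mass spectrometry.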 The following applies: actives raise or lower the signal. Summed up: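 H295R adrenal cells prestimulated 48 hours with 10 uM forskolin, then exposed 48 hours to chemical in 0.1% DMSO. Corticosterone in medium measured by HPLC-MS/MS after MTBE extraction; MTT viability in the same wells; bidirectional fit versus DMSO.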

The nature of test [15]: CEETOX_H295R_CORTISOL: CeeTox H295R High-throughput Steroidogenesis Assay for Cortisol (AID 2283438).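 Further: cortisol secreted into medium quantified by LC-MS/MS.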 The following applies: actives raise or lower the signal. Summed up: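 Human adrenocortical H295R cells (passage ≤10) received test chemicals for 48 h after forskolin priming. Secreted cortisol was measured by LC-MS/MS.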
The nature of test [16]: CEETOX_H295R_DOC: CeeTox H295R High-throughput Steroidogenesis Assay for DOC (AID 2283439). Conditions: actives raise or lower the signal. Summed up:
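Secreted DOC was quantified from H295R media by HPLC-MS/MS after 48 h chemical exposure following 48 h forskolin (10 uM) prestimulation. Values were fitted in both directions relative to DMSO, the negative control and baseline.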

Read-out in test [17]: Cyclin Dependent Kinase Inhibitor 1A (CDKN1A), CDKN1A (gene 1026)
Put plainly: LTEA_HepaRG_CDKN1A: Life Technologies and Expression Analysis (LTEA) Assay for Cyclin Dependent Kinase Inhibitor 1A (CDKN1A) using HepaRG (AID 2283450). Conditions: mRNA level, 48 h; actives raise or lower the signal. Summed up:
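Gain or loss of CDKN1A transcript is scored by bidirectional fitting against 0.5% DMSO vehicle. Human HepaRG cultures receive chemicals for 48 h across an 8-point series peaking at 100 uM; expression comes from qRT-PCR.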

The term AC50 denotes the midpoint of the concentration-response curve, whichever way the signal moves.

Sequence of Fatty acid synthase (Homo sapiens) (P49327 whole entry, looked up): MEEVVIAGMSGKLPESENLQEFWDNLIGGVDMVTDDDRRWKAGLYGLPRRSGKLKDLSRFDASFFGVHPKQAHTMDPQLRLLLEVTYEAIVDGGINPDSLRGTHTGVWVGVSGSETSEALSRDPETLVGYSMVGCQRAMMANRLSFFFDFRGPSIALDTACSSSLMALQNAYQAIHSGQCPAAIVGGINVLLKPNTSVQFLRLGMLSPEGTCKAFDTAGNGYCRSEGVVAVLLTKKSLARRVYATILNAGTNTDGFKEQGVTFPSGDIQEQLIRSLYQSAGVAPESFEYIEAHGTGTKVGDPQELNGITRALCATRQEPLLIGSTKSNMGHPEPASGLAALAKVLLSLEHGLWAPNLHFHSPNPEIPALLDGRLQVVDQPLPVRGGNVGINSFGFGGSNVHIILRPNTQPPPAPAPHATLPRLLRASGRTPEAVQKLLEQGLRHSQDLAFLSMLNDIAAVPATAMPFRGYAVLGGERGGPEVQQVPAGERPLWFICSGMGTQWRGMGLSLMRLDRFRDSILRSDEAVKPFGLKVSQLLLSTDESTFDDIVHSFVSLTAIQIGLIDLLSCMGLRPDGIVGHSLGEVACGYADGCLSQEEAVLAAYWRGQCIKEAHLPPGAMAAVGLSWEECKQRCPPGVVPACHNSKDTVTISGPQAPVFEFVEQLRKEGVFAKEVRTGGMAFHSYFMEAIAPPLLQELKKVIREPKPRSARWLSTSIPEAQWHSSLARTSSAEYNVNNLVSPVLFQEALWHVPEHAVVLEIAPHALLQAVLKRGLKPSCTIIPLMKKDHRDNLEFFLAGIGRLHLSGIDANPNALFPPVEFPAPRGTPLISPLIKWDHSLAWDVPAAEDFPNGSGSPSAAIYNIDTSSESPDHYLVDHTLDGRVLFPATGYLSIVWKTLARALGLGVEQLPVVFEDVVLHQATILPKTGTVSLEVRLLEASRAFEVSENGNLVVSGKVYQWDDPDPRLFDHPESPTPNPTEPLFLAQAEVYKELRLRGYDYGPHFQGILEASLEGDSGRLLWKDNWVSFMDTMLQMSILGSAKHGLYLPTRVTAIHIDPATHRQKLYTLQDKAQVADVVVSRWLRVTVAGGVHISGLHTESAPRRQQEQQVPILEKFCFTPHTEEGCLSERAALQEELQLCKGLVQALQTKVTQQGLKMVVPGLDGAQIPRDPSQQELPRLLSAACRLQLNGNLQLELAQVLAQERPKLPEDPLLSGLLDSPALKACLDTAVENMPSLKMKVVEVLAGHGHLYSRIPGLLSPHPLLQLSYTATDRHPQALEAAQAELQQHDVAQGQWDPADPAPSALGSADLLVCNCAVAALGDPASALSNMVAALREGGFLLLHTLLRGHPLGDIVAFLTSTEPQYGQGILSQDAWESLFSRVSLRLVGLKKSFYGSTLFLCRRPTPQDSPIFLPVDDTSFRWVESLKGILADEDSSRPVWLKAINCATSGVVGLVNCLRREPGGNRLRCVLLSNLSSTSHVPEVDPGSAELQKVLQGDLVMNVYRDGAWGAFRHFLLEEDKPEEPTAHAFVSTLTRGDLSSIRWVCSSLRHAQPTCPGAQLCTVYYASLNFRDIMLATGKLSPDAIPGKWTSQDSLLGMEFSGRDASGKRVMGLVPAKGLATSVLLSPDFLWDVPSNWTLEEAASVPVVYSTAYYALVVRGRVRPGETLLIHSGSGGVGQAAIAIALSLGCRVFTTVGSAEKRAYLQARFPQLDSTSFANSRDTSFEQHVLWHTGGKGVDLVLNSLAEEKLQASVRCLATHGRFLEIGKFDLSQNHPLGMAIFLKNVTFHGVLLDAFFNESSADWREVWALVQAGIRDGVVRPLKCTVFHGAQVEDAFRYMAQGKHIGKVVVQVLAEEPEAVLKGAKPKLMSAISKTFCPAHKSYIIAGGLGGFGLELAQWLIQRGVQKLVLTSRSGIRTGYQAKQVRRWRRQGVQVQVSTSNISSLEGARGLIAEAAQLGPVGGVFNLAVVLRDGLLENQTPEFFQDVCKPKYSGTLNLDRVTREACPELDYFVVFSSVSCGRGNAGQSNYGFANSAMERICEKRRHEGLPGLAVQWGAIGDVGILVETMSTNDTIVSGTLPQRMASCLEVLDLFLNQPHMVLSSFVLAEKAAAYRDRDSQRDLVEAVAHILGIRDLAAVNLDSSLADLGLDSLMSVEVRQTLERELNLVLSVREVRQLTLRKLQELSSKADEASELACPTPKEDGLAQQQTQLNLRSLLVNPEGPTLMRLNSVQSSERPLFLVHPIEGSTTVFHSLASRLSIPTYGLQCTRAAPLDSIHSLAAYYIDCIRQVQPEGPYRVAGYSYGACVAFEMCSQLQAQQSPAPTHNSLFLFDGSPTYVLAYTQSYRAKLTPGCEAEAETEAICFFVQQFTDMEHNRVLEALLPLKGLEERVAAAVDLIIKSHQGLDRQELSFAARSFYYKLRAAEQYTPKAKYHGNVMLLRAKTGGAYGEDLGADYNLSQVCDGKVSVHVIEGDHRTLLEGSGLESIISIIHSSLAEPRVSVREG
Sequence of Peroxisome proliferator-activated receptor gamma (Homo sapiens) (P37231 whole entry, looked up, the tested form may be a part): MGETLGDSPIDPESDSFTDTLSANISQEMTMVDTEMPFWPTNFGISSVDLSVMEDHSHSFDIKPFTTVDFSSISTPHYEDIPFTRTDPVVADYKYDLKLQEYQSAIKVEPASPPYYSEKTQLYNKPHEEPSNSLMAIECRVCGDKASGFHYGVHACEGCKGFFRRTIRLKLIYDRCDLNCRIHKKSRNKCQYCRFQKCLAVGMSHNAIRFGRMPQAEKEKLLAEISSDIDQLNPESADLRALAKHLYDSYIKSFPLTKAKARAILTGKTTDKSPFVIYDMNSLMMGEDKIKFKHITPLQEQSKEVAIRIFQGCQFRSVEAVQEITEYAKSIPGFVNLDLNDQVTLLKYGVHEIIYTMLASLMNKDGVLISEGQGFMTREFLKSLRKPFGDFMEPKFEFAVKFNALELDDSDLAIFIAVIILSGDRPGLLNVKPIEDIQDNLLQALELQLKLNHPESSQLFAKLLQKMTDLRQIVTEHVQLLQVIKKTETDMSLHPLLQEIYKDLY

Regarding `Oc1ccccc1-c1ccccc1`, the compound was called inactive in test [1], in [2], in test [3], in test [4], in [5] and in [6]. Moreover, the call in test [7], in test [8], in test [9], in [10], in test [11] and in test [12] was inactive. Moreover, the AC50 in test [4] is 50 µM (active).
Consider `CON(C)C(=O)Nc1ccc(Cl)c(Cl)c1`, for which the compound was classed as inactive in [1], in test [2], in test [13], in [3], in [14] and in test [15]. Besides, the call in test [16], in test [4], in test [5], in [8], in test [11] and in test [12] was inactive. Besides, the AC50 in [6] was 4.86 µM (active); in [17], 85.8 µM (active); in test [7], 26.6 µM (active); in [9] it was 50 µM (active); in [10], 72.7 µM (active).
Consider `Cc1c(F)c(F)c(COC(=O)C2C(/C=C(\Cl)C(F)(F)F)C2(C)C)c(F)c1F` (stereo unspecified), for which the compound was called inactive in test [1], in test [2], in test [13], in [3], in test [14] and in test [15]. For the same compound, the compound was classed as inactive in test [16], in test [4], in test [5], in test [6], in [7] and in test [8]. For the same compound, the compound was classed as inactive in test [9], in test [11] and in test [12]. In addition, the AC50 in [10] was 50 µM (active).
`C=CCC1=C(C)C(OC(=O)C2C(C=C(C)C)C2(C)C)CC1=O` (stereo unspecified): the compound was classed as inactive in test [1], in test [2], in test [13], in test [3], in test [14] and in test [15]. Also, the compound was called inactive in test [16], in [4], in [5], in [6], in test [7] and in test [8]. Besides, the compound was called inactive in test [9], in test [11] and in [12]. Moreover, the AC50 in test [7] was 88.2 µM (active); in test [8], 83.6 µM (active) and 16.6 µM (active); in [9] it was 80.2 µM (active); in test [10], 50 µM (active) and 31.8 µM (active) and 35.1 µM (active).
With `CCNc1nc(Cl)nc(NCC)n1`, the compound was called inactive in test [1], in [2], in test [13], in test [3], in [14] and in [15]. Moreover, the outcome in test [16], in test [4], in test [5], in test [6], in test [7] and in test [8] was inactive. Also, the result in test [9], in test [11] and in test [12] was inactive. The AC50 in [10] is 21.4 µM (active).
